According to paper PMC5540273 (PLoS ONE, 2017):

test system: JAK1(JH1domain-catalytic); settings: concentration: 1 μM, replicates: in singlicate; n = 1
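Note: KINOMEscan kinase panel screen.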

Row | SMILES | %Inh [%]
1 | N#Cc1ccc(-c2cc(-c3c[nH]nc3-c3ccccn3)ccn2)cc1 [GW693028] | 22
2 | CCc1ccnc(/C=C/c2n[nH]c3cc(Sc4ccccc4C(=O)NC)ccc23)c1 | 0
3 | Cc1cccc(-c2nc(Nc3ccc4ncsc4c3)c3ccccc3n2)n1 [GW867588] | 0
4 | O=C1NC(=O)C(N2CCc3ccccc32)=C1c1cccc(Cl)c1 [SB-408010] | 14
5 | NS(=O)(=O)c1cccc(-c2ccc3ncc(N4CCOCC4)nc3c2)c1 [GSK1535721] | 8
6 | CN1c2ccc(CNc3ccc(F)cc3)cc2-c2c(cnn2C)S1(=O)=O | 2
7 | Cn1ccc2ncnc(Oc3ccc(NC(=O)Nc4ccncc4)c(Cl)c3)c21 | 14
8 | COc1cc(Nc2nccc(N3CCC(NC(=O)c4cccc(NC(C)=O)c4)C3)n2)cc(OC)c1OC (stereo not drawn) [GSK1379754] | 7
9 | CSc1ccc(-c2cc3ncnc(SCC(=O)O)c3s2)cc1 | 1
10 | CC(C)(C)n1cnc2c(N)ncnc21 [SKF-97359] | 0
11 | Cc1nnc(-c2ccc(C)c(-c3ccc(C(=O)Nc4ccc(NS(C)(=O)=O)cc4)cc3)c2)o1 [GW702865] | 9
12 | COc1ccc(S(=O)(=O)NC2CCN(c3cc(C)nc(Nc4cccc(C#N)c4)n3)CC2)cc1.O=C(O)C(F)(F)F [GSK1653539] | 34
13 | Cc1c2ccc(N(C)c3ccnc(Nc4cccc(S(N)(=O)=O)c4)n3)cc2nn1Cc1ccccc1.Cl.Cl [GW787226] | 36
14 | COc1cc2c(cc1OC[C@@H](O)CO)ncc1c3ccc(C#N)cc3[nH]c21 | 0
15 | O=C(NCCCN1CCOCC1)c1cccc(Nc2nccc(Nc3ccc(Oc4ccccc4)cc3)n2)c1 [GW663929] | 46
16 | Cc1ccc(NC(=O)c2ccnc(N3CCN(C)CC3)c2)cc1-c1ccc(C(=O)NCC2CC2)cc1 [GW775604] | 0
17 | O=C(Nc1n[nH]c2cc(-c3cccc(F)c3)ccc12)C1CC1 [SB-735464] | 12

Row | SMILES | %Inh [%]
18 | COc1ccc(Nc2nccc(N3CCC(NC(=O)Nc4cccc(C(C)=O)c4)C3)n2)cc1 (stereo not drawn) [GSK1379731] | 0
19 | COCCNC(=O)c1ccc(-c2cc(C(=O)NC3CC3)cc(F)c2C)cc1 [GW868318] | 0
20 | COc1ccc(CNC(=O)NC2CCN(c3ccnc(Nc4ccc(OC)cc4)n3)C2)cc1 (stereo not drawn) [GSK1379727] | 16
21 | Nc1nccc(-c2c(-c3ccc(F)cc3)ncn2C2CCN(CC(F)(F)F)CC2)n1 [SB-236560] | 0
22 | O=C(NCCNc1ccnc(Nc2ccc(F)cc2)n1)Nc1ccccc1F [GSK1379880] | 23
23 | O=C(Nc1cccc(-c2nn3ncccc3c2-c2ccnc(Nc3cccc(C(F)(F)F)c3)n2)c1)c1c(F)cccc1F [GSK299495] | 22
24 | COc1ccc(Nc2ncc(C#N)c(Nc3ccccc3C(N)=O)n2)cc1N1CCN(C)CC1.Cl [GSK1558669] | 0
25 | O=c1cc(N2CCOCC2)nc2n(Cc3cccc4ccccc34)ccn12 [GSK2333389] | 7
26 | Fc1ccc(-c2ncn(CCCN3CCOCC3)c2-c2ccccn2)cc1 [SB-211742] | 0
27 | CN1c2ccc(NCc3ccc(F)cc3)cc2-c2c(cnn2C)S1(=O)=O | 0
28 | Nc1nc(-c2ccc3c(N)n[nH]c3c2)cc(N2CCCC2)n1 [GSK2227430] | 0
29 | [2H]C([2H])(c1cccc(C(F)(F)F)c1C)n1ccn2c(=O)nc(N3CCOCC3)cc12 [GSK2336394] | 18
30 | COc1cc2ncn(-c3cc(OCc4sccc4Cl)c(C(N)=O)s3)c2cc1OC [GSK448459] | 0
31 | COc1cc2c(cc1OCCN1CCN(C)CC1)ncc1c3ccc(C#N)cc3[nH]c21 | 0
32 | Cc1nnc(-c2ccc3occ(-c4ccc(C(C)O)cc4)c3c2)o1 (stereo not drawn) | 0
33 | Cn1cc(-c2ccc3c(c2)CCN3C(=O)Cc2ccccc2Cl)c2c(N)ncnc21 [GSK2608885] | 0

test system: JAK1(JH2domain-pseudokinase); settings: concentration: 1 μM, replicates: in singlicate; n = 1

Row | SMILES | %Inh [%]
34 | N#Cc1ccc(-c2cc(-c3c[nH]nc3-c3ccccn3)ccn2)cc1 [GW693028] | 0
35 | CCc1ccnc(/C=C/c2n[nH]c3cc(Sc4ccccc4C(=O)NC)ccc23)c1 | 0
36 | Cc1cccc(-c2nc(Nc3ccc4ncsc4c3)c3ccccc3n2)n1 [GW867588] | 62
37 | O=C1NC(=O)C(N2CCc3ccccc32)=C1c1cccc(Cl)c1 [SB-408010] | 0
38 | NS(=O)(=O)c1cccc(-c2ccc3ncc(N4CCOCC4)nc3c2)c1 [GSK1535721] | 5
39 | CN1c2ccc(CNc3ccc(F)cc3)cc2-c2c(cnn2C)S1(=O)=O | 20
40 | Cn1ccc2ncnc(Oc3ccc(NC(=O)Nc4ccncc4)c(Cl)c3)c21 | 0
41 | COc1cc(Nc2nccc(N3CCC(NC(=O)c4cccc(NC(C)=O)c4)C3)n2)cc(OC)c1OC (stereo not drawn) [GSK1379754] | 11
42 | CSc1ccc(-c2cc3ncnc(SCC(=O)O)c3s2)cc1 | 0
43 | CC(C)(C)n1cnc2c(N)ncnc21 [SKF-97359] | 0
44 | Cc1nnc(-c2ccc(C)c(-c3ccc(C(=O)Nc4ccc(NS(C)(=O)=O)cc4)cc3)c2)o1 [GW702865] | 0
45 | COc1ccc(S(=O)(=O)NC2CCN(c3cc(C)nc(Nc4cccc(C#N)c4)n3)CC2)cc1.O=C(O)C(F)(F)F [GSK1653539] | 0
46 | Cc1c2ccc(N(C)c3ccnc(Nc4cccc(S(N)(=O)=O)c4)n3)cc2nn1Cc1ccccc1.Cl.Cl [GW787226] | 26
47 | COc1cc2c(cc1OC[C@@H](O)CO)ncc1c3ccc(C#N)cc3[nH]c21 | 11
48 | O=C(NCCCN1CCOCC1)c1cccc(Nc2nccc(Nc3ccc(Oc4ccccc4)cc3)n2)c1 [GW663929] | 21
49 | Cc1ccc(NC(=O)c2ccnc(N3CCN(C)CC3)c2)cc1-c1ccc(C(=O)NCC2CC2)cc1 [GW775604] | 27
50 | O=C(Nc1n[nH]c2cc(-c3cccc(F)c3)ccc12)C1CC1 [SB-735464] | 23

Row | SMILES | %Inh [%]
51 | COc1ccc(Nc2nccc(N3CCC(NC(=O)Nc4cccc(C(C)=O)c4)C3)n2)cc1 (stereo not drawn) [GSK1379731] | 0
52 | COCCNC(=O)c1ccc(-c2cc(C(=O)NC3CC3)cc(F)c2C)cc1 [GW868318] | 16
53 | COc1ccc(CNC(=O)NC2CCN(c3ccnc(Nc4ccc(OC)cc4)n3)C2)cc1 (stereo not drawn) [GSK1379727] | 0
54 | Nc1nccc(-c2c(-c3ccc(F)cc3)ncn2C2CCN(CC(F)(F)F)CC2)n1 [SB-236560] | 0
55 | O=C(NCCNc1ccnc(Nc2ccc(F)cc2)n1)Nc1ccccc1F [GSK1379880] | 0
56 | O=C(Nc1cccc(-c2nn3ncccc3c2-c2ccnc(Nc3cccc(C(F)(F)F)c3)n2)c1)c1c(F)cccc1F [GSK299495] | 0
57 | COc1ccc(Nc2ncc(C#N)c(Nc3ccccc3C(N)=O)n2)cc1N1CCN(C)CC1.Cl [GSK1558669] | 99.9
58 | O=c1cc(N2CCOCC2)nc2n(Cc3cccc4ccccc34)ccn12 [GSK2333389] | 0
59 | Fc1ccc(-c2ncn(CCCN3CCOCC3)c2-c2ccccn2)cc1 [SB-211742] | 0
60 | CN1c2ccc(NCc3ccc(F)cc3)cc2-c2c(cnn2C)S1(=O)=O | 11
61 | Nc1nc(-c2ccc3c(N)n[nH]c3c2)cc(N2CCCC2)n1 [GSK2227430] | 11
62 | [2H]C([2H])(c1cccc(C(F)(F)F)c1C)n1ccn2c(=O)nc(N3CCOCC3)cc12 [GSK2336394] | 0
63 | COc1cc2ncn(-c3cc(OCc4sccc4Cl)c(C(N)=O)s3)c2cc1OC [GSK448459] | 0
64 | COc1cc2c(cc1OCCN1CCN(C)CC1)ncc1c3ccc(C#N)cc3[nH]c21 | 60
65 | Cc1nnc(-c2ccc3occ(-c4ccc(C(C)O)cc4)c3c2)o1 (stereo not drawn) | 5
66 | Cn1cc(-c2ccc3c(c2)CCN3C(=O)Cc2ccccc2Cl)c2c(N)ncnc21 [GSK2608885] | 2
